# HEK cytotox: kills HEK 293 cells | HEK 293 viability, ATP luminescence (CellTiter-Glo), 48-72 h | Potency, µM (series often up to 115 µM), for inactives: at the highest dose activity change, negative = cytotoxicity, most hits filed as inhibitors | hit rate 6.6% among 94,000 | AID 1345083; also: % is scaled to controls: 0 for no effect and ±100 for the full control effect; nearly all actives have a fitted effect of over 60% in size
#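 HEK 293 cells at 250 cells/well were exposed to compounds by pintool transfer for 48 or 72 hr at 37 degree Celsius, 5% CO2. Viability was read as ATP-coupled luminescence with CellTiter-Glo after 10 min at room temperature.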
# SNCA expr inh: SNCA gene expression inhibition; AID 1671194; HEK-293 SNCA-luciferase knock-in, luminescence, 24 h; hit rate 0.17% among 140,000; Potency, µM (doses to about 57.2 µM), for the others: at the highest dose activity change, negative = inhibition, most hits filed as inhibitors;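 also: plate controls were DMSO cells for no effect and cell-free wells for full effect; nearly all actives have a fitted effect of over 45% in size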
# Luciferase inh: inhibitors of firefly (Photinus pyralis) luciferase. hit rate 2.5% among 76,000. Potency, µM (highest dose often 115 µM), actives largely listed as inhibitors. AID 1347043. purified P. pyralis luciferase, luminescence, biochemical. P08659; also: % is scaled to controls: 0 for no effect and ±100 for the full control effect; nearly all actives have a fitted effect of over 65% in size
#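 Luminescence read by CCD imager after adding enzyme (10nM final) to wells holding compound, titrated in qHTS. Substrates 10uM each D-luciferin and ATP; buffer 50mM Tris acetate pH 7.5, 10mM Mg acetate, Tween-20, BSA.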
# 3T3 cytotox: cytotoxic compounds in NIH 3T3 cells | AID 1345082 | hit rate 4.3% among 94,000 | NIH 3T3 viability, CellTiter-Glo ATP luminescence, 48-72 h | Potency, µM (doses to about 96.7 µM), for inactives: at the highest dose activity change, negative = cytotoxicity, hits mostly inhibitors; also: % is scaled to controls: 0 for no effect and ±100 for the full control effect; nearly all actives have a fitted effect of over 55% in size
#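 First NIH 3T3 cells are plated at 400 cells/well; next compound is pinned in; then plates incubate 48 or 72 hr at 37 °C; finally CellTiter-Glo is added and luminescence read after 10 min.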
# SNCA viab count: reduces viability of HEK-293 SNCA reporter cells; HEK-293-SNCA-luc viability, GF-AFC fluorescence, 24 h; Potency, µM (series often up to 57.1 µM), for the others: at the highest dose activity change, negative = cytotoxicity, actives largely listed as cytotoxic; AID 1671193; hit rate 0.12% among 150,000;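 also: 0% = DMSO-treated cells and -100% = medium-only wells without cells; nearly all actives have a fitted effect of over 30% in size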
#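 Cytotoxicity counterscreen: after 24 h compound treatment of genome-edited SNCA-luciferase HEK-293 cells, live-cell protease substrate GF-AFC read by fluorescence after 30 min; activity scaled between DMSO (0%) and medium-only (-100%), curves Hill-fitted.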
# hNpr1 antagonist: blocks ANP-stimulated signaling of human Npr1 receptor | HEK293 hNpr1 GloSensor cGMP, ANP-stimulated luminescence | Potency, µM (titrated, usually from 46.3 µM), for the others: at the top dose activity change, negative = inhibition, hits mostly inhibitors | hit rate 1.6% among 76,000 | P16066; calls by dose curve; also: % is scaled to controls: 0 for no effect and ±100 for the full control effect; nearly all actives have a fitted effect of over 60% in size
# Target sequence (P16066 whole entry, looked up): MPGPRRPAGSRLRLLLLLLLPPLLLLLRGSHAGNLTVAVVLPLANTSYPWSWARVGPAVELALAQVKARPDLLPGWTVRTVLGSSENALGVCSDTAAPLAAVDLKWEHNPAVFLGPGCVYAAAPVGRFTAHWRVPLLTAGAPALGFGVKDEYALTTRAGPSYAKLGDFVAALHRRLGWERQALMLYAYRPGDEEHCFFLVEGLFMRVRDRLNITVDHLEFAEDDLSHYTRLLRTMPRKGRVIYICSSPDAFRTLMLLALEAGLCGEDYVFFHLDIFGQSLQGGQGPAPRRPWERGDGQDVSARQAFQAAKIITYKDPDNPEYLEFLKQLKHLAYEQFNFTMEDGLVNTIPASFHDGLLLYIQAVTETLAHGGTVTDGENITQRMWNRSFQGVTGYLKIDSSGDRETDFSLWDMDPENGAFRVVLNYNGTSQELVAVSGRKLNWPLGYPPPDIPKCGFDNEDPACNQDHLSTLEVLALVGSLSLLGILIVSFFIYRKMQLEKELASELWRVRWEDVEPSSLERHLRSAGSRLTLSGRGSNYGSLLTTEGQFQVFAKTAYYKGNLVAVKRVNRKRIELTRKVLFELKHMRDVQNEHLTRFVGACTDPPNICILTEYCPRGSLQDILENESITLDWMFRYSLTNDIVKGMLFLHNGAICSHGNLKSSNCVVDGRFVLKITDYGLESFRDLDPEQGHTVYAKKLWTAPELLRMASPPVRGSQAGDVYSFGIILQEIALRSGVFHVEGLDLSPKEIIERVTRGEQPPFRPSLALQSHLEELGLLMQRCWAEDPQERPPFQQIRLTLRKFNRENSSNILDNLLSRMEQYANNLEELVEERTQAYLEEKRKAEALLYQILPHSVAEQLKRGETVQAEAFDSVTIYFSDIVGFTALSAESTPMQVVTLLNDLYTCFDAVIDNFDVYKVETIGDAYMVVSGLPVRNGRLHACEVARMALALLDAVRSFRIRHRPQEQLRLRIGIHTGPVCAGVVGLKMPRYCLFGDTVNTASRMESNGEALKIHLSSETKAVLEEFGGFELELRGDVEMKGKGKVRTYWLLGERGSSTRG
#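 HEK293 cells stably expressing human Npr1 and cGMP GloSensor pGS-40F, loaded 2 h with 2% GloSensor reagent, given compound 30 min at room temperature. Luminescence read before and 20 min after 0.1 nM hNppA.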
# NPR1 antag cnf: confirmation of human Npr1 natriuretic peptide receptor antagonists | shares compounds with hNpr1 antagonist | HEK293 hNpr1 cGMP GloSensor luminescence, ANP-stimulated | AID 1347044 | hit rate 76% among 1,400 | Potency, µM (series often up to 57.6 µM), inactives show at the top dose activity change, negative = inhibition, most hits filed as inhibitors; calls by dose curve; also: nearly all actives have a fitted effect of over 70% in size
# Npr2 selectivity: antagonizes human Npr2, subtype selectivity check; HEK293 hNpr2 GloSensor cGMP luminescence, CNP-stimulated; AID 1347046; Potency, µM (highest dose often 57.6 µM), inactives show top-dose activity change, negative = inhibition, most hits filed as inhibitors; shares compounds with hNpr1 antagonist; hit rate 67% among 1,400; calls by dose curve; also: nearly all actives have a fitted effect of over 70% in size
# FLuc counter: counter-screen for Npr1 antagonists: firefly luciferase inhibitors; shares compounds with hNpr1 antagonist; purified FLuc enzyme, luminescence, Km substrate; Potency, µM (titrated, usually from 57.6 µM), for inactives: top-dose activity change, negative = inhibition, hits mostly inhibitors; hit rate 0.7% among 1,400; AID 1347047; also: series mostly up to about 58 µM; 0% is about no effect
# GloSensor ctrl: counter-screen for Npr1 antagonists: GloSensor control cell line | shares compounds with hNpr1 antagonist | HEK293 GloSensor cGMP, SNP-stimulated, luminescence | hit rate 69% among 1,400 | Potency, µM (series often up to 57.6 µM), without a hit: top-dose activity change, negative = inhibition, hits mostly inhibitors | AID 1347051; calls by dose curve; also: % is scaled to controls: 0 for no effect and ±100 for the full control effect; nearly all actives have a fitted effect of over 70% in size
# Numbers without * were called inactive; i = inactive; u = inconclusive; x = no result given; [ ] = remark or other dose. Only some compounds are listed: those with a hit (about 7.4% of all), similar ones and a draw of the others. Unless noted, calls follow the shape of the dose curve; as a rule, active = well fitted curve in the direction sought with a large enough effect; inconclusive = small, poorly fitted or top-dose-only effect, or another doubt; inactive = no such curve, though single readings can be large; an effect the other way counts as inactive or inconclusive. Potency is read from the fitted curve at half-maximal effect.
SMILES,HEK cytotox,SNCA expr inh,Luciferase inh,3T3 cytotox,SNCA viab count,hNpr1 antagonist,NPR1 antag cnf,Npr2 selectivity,FLuc counter,GloSensor ctrl
Cc1ccc(C2Cn3nnc(-c4noc(-c5ccoc5)n4)c3CO2)cc1 (stereo not given),14%,9%,i,i,17%,u,u,u,0%,-3%
CC(C)(C)C(=O)NC[C@H]1O[C@H](Cc2cc(-c3ccc(F)cc3)on2)CC[C@@H]1O,u,40%[87.6 µM],i,-11%[174 µM],-3%[87.6 µM],u,u,u,20µM*,u
COc1ccc(C(=O)Nc2ccc(-c3noc([C@@H]4CCCN4Cc4ccco4)n3)cn2)cc1,u,-14%,i,u,-18%,13µM*,14µM*,19µM*,u,17µM*
Cc1ccc(C2Cn3nnc(C(=O)N4CCC(C(=O)NC5CCCCC5)CC4)c3CO2)cc1 (stereo not given),8%,55%,u,i,3%,0%,x,x,x,x
COc1ccc(Br)cc1C(=O)Nc1ccc2oc(-c3cccnc3)nc2c1,x,33%,x,x,2%,x,x,x,x,x
CC(=O)N1CCCC1C(=O)N1CCCC1c1nc2ccncc2[nH]1 (stereo not given),-5%[172 µM],16%[87.6 µM],x,-14%[138 µM],3%[87.6 µM],x,x,x,x,x
O=C(NC1CCCCC1)N1C2CCC1CN(c1ccc(C(F)(F)F)cc1)C2,u,-6%,x,u,-14%,x,x,x,x,x
CC(C)c1ccc(CC(=O)N2CCCc3ncc(C(=O)Nc4cccnc4)cc32)cc1,8.9µM*,1µM*,i,2.8µM*,u,1.4µM*,3.5µM*,6.3µM*,-10%[86.2 µM],5µM*
CC(C)c1ccc(CC(=O)N2CCCc3ncc(C(=O)Nc4ccccn4)cc32)cc1,32µM*,-6%[87.6 µM],i,100µM*,u,20µM*,11µM*,18µM*,-1%[86.2 µM],11µM*
CCCCn1c(=O)c(C(=O)NCCCc2ccccc2)nc2cccnc21,u,5%,x,u,-10%,x,x,x,x,x
O=C(NCc1ccccc1)C1CCCCN1Cc1ccc(-c2ccsc2)cc1 (stereo not given),u,-27%,x,u,-16%,x,x,x,x,x
COc1cccc(CNC(=O)c2ccc3nc(-c4ccncc4)oc3c2)c1,u,-5%[87.6 µM],x,u,2%[87.6 µM],x,x,x,x,x
Cc1cc(=O)n(CC(=O)Nc2ccc(C)c(C)c2)c(N2CCc3ccccc3C2)n1,u,36%,i,-2%,-8%,-13%,x,x,x,x
CCc1cc2c(=O)c(-c3nc4ccccc4s3)coc2c(CN2CCCCC2)c1O,x,x,x,x,-26%[23.9 µM],x,x,x,x,x
CCOC(=O)C1c2c(OC)ccc3c2C(=CC(C)(C)CO3)CN1C(C)=O (stereo not given),u,x,x,-32%,x,x,x,x,x,x
COc1ccc(C2Cn3nnc(-c4nc(C5CC5)no4)c3CO2)cc1 (stereo not given),-11%,0%,i,-34%,4%,u,u,-22%,2%,-17%
Cc1noc(C)c1-c1cc2c(c(-c3ccc(F)c(Cl)c3)c1)C(=O)N(C)C2,u,8%[87.6 µM],i,u,u,8.9µM*,16µM*,8.9µM*,-1%[86.2 µM],7.9µM*
Cc1nc2cccnc2n1CC1CCCN(S(=O)(=O)c2ccc(F)c(Cl)c2)C1 (stereo not given),u,u,i,u,-17%,-21%,x,x,x,x
COc1ccc(OC)c(NC(=O)c2cc3c(N4CCSCC4)nc(C)cn3n2)c1,-23%,3%,i,-11%,9%,-2%,x,x,x,x
CCc1noc(CC2CCOC3(CCN(S(=O)(=O)c4ccccc4Cl)CC3)C2)n1 (stereo not given),u,-13%,i,-23%,-1%,u,22µM*,22µM*,-1%,17µM*
CN(C)c1cccc(C(=O)N2CCN(C(=O)c3nnn4c3COC(c3ccc(Cl)cc3)C4)CC2)c1 (stereo not given),u,u,i,u,u,13µM*,24µM*,24µM*,-29%,24µM*
COc1ccc(-n2nc3n(c2=O)CCN(Cc2cccn2C)C3)cc1,u,112%,x,-25%,-27%,x,u,u,u,u
COc1ccc(C(=O)N2CCC(Cc3nc(-c4ccc(F)cc4)no3)CC2)cc1F,u,u,i,u,-14%,1.1µM*,1.1µM*,1.7µM*,0%,1.1µM*
COCc1cc(N2CCC(c3cccc(OC)c3OC)C2)ncn1 (stereo not given),u,-13%,i,u,-3%,3.2µM*,3.1µM*,4.8µM*,-2%,3.1µM*
O=C(CC1CCCCC1)N1CCC(n2cc(-c3nc(-c4ccccc4)no3)nn2)CC1,28µM*,13%,i,u,3%,11µM*,24µM*,22µM*,-2%,22µM*
CN(Cc1noc(C2CCCC2)n1)c1cc(C2CC(O)C2)ncn1 (stereo not given),-44%,1%,i,u,-11%,u,22µM*,u,1%,22µM*
O=C(Nc1ccc(F)cc1)c1nc2sccn2c1-c1cccnc1,-3%,-2%,x,-3%,-5%,x,x,x,x,x
Cn1ncc2c(C(=O)Nc3ccccc3F)cc(-c3ccccc3C(F)(F)F)nc21,-4%,x,x,2%,x,x,x,x,x,x
COc1ccc(CN2CCn3c(nn(-c4ccc([N+](=O)[O-])cc4)c3=O)C2)cc1,u,-3%,i,u,-5%,11µM*,22µM*,22µM*,-6%[86.2 µM],22µM*

# Compound activity as filed in PubChem.
